Assay [1] is described as follows: compounds binding Alexa647 anti-His antibody – biochemical, small-molecule microarray, 635 nm fluorescence, artefact control for SMM control protein annotation, primary screen (AID 1128).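 Also: score merges feature fluorescence with signal-to-noise for each printed compound spot.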 Conditions: higher = more signal.
For assay [2], the system named is Human papillomavirus type 1a E7 protein (residues 1-88). Put plainly: HPV1a E7 small-molecule binders, primary screen, biochemical, small-molecule microarray, residues 1-88, 635 nm (AID 1129). Conditions: small-molecule microarray binding, fluorescence 635 nm; higher = more signal.
Assay [3] has as its target Focal adhesion kinase 1 (Homo sapiens) (UniProt Q05397). As to the kind of experiment: PTK2 protein binding on printed compound slides – biochemical, small-molecule microarray, 635/667 nm fluorescence, BSA, DTT, primary screen (AID 1130).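 Also: composite of spot emission at 667 nm and signal to noise over triplicate slides.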 Conditions: 635 nm fluorescence, higher = more signal.
Assay [4] concerns Fibrinogen (Alexa647-labelled). Put plainly: Alexa647-fibrinogen binding to printed small molecules – biochemical, small-molecule microarray, 635/667 nm fluorescence, artefact control for SMM control-protein annotation, profiling panel (AID 1131).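 Also: z-score merges 667 nm fluorescence with per-spot signal-to-noise over triplicate slides.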 Conditions: fibrinogen-A647 binding fluorescence, higher = more signal.
The target of assay [5] is Follistatin (Homo sapiens) (UniProt P19883). Put plainly: FST protein binding to printed compounds – biochemical, small-molecule microarray, 635/667 nm fluorescence, primary screen (AID 1132). Conditions: 635 nm fluorescence, higher = more signal.
Assay [6] addresses Fibroblast growth factor 2 (Homo sapiens) (UniProt P09038). Put plainly: basic fibroblast growth factor binding to printed compounds – biochemical, small-molecule microarray, 635/667 nm fluorescence, primary screen (AID 1133). Conditions: FGF2, fluorescence 635/667, higher = more signal.
The nature of assay [7]: JC-1 mitochondrial potential readout, lung cancer cells – cell-based, A549, JC-1 fluorescence, basal, 24 h, 100 nL, profiling panel (AID 1138).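 Also: A549 lung adenocarcinoma cells under basal conditions with no added stimulus; test concentration not given here.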 Conditions: higher = more signal.
A further assay deals with Lefty1. Put plainly: Lefty1 protein binding to printed compounds – biochemical, small-molecule microarray, 635/667 nm fluorescence, primary screen (AID 1139). Conditions: fluorescence 635/667, higher = more signal.
The test system of assay [8] is wheat germ agglutinin (Triticum aestivum), Alexa647-labelled. Put plainly: Alexa647-WGA lectin binding to printed small molecules – biochemical, small-molecule microarray, 635/667 nm fluorescence, artefact control for SMM control-protein annotation, profiling panel (AID 1140).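 Also: score merges 667 nm feature emission with signal to noise over triplicate slides.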 Conditions: WGA-A647 binding, 635 nm fluorescence, higher = more signal.
Assay [9] deals with Luciferin 4-monooxygenase (Photinus pyralis) (UniProt P08659). As to the kind of experiment: inhibition of purified Photinus pyralis luciferase – biochemical, luminescence, purified enzyme, 2006 set, primary screen (AID 1141).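 Also: cell-free assay with purified firefly luciferase at 100 ng per well in PBS; test concentration not given here.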 Conditions: purified firefly luciferase, SteadyGlo luminescence, 30 min; higher = more signal, called active from +8 up or from −8 down.
The test system of assay [10] is Wnt5a (protein binding on small-molecule microarray). As to the kind of experiment: small molecules binding Wnt5a protein – biophysical, small-molecule microarray, 635/667 nm fluorescence, primary screen (AID 1142).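 Also: fluorescence read at 667 nm with signal to noise per printed feature.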 Conditions: 635 nm fluorescence, higher = more signal.
A short description of assay [11]: ATP-based viability of Huh7 replicon cells – cell-based, CellTiter-Glo luminescence, basal, 48 h, cytotoxicity control for HCV replication inhibitor project, primary screen (AID 1143).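 Also: Huh7 hepatoma cells carrying a hepatitis C replication reporter with no stimulus; test concentration not given here.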 Conditions: higher = more signal, called active from +8 up or from −8 down. Background: Replicon systems follow genome replication, usually without infectious particles.
Assay [12] in a line: Pseudomonas biofilm growth suppression – PAO1 strain, BacTiter-Glo luminescence, LB-PBS, primary screen (AID 1144). Conditions: P. aeruginosa PAO1 biofilm, 12 h, higher = more signal.
A short description of assay [13]: basal CRE-LacZ reporter activity in PC12 – cell-based, unstimulated, primary screen (AID 1145). Conditions: no forskolin, luminescence, 4.5 h, higher = more signal, called active from +8 up or from −8 down.
Assay [14] can be described thus: forskolin-driven CRE-LacZ activity in PC12 – cell-based, CRE-LacZ reporter, forskolin-stimulated, primary screen (AID 1146).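 Also: PC12 cells with 6xCRE LacZ reporter stimulated by forskolin 10 µM; beta-galactosidase reporter signal reflecting CREB driven transcription.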 Conditions: luminescence, 4.5 h, higher = more signal, called active from +8 up or from −8 down.
Assay [15] addresses Streptavidin (Streptomyces avidinii) (UniProt P22629). As to the kind of experiment: compounds binding control protein streptavidin – biophysical, small-molecule microarray, 635/667 nm fluorescence, artefact control for SMM compound annotation, primary screen (AID 1147).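 Also: signal reflects streptavidin binding to arrayed compounds as a control protein.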 Conditions: higher = more signal.
A short description of assay [16]: probe aInhba binding on compound microarray – biochemical, small-molecule microarray, 635/667 nm fluorescence, primary screen (AID 1148).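 Also: score merges 667nm spot fluorescence with signal-to-noise for antibody binding to printed compounds.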 Conditions: higher = more signal.
The target of assay [17] is Torsin-1A (Homo sapiens) (UniProt O14656). As to the kind of experiment: TOR1A wild-type binding on microarray – cell lysate, small-molecule microarray, lysate, 635/667 nm, primary screen (AID 1149). Conditions: COS7 hTOR1A-WT lysate, 635 nm fluorescence, higher = more signal.
Assay [18] has the same target. Put plainly: torsin A mutant lysate binding on microarrays – cell lysate, small-molecule microarray, COS7 lysate, 635/667 nm fluorescence, primary screen (AID 1150).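 Also: score pools 667 nm emission and signal to noise measuring lysate protein binding.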 Conditions: COS7 hTOR1A mutant lysate, 635 nm fluorescence, higher = more signal.
The test system of assay [19] is Sonic hedgehog protein (Shh). Put plainly: Sonic hedgehog microarray binding compounds – biochemical, small-molecule microarray, 635/667 nm fluorescence, primary screen (AID 1151).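 Also: Shh protein binding to compounds spotted on small-molecule microarray slides; score combines spot fluorescence intensity with signal-to-noise across triplicate slides.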 Conditions: 635 nm fluorescence, higher = more signal.

The source made the active and inactive calls. Unless noted, no rule for the calls is given here.

Sequence of Follistatin (Homo sapiens) (P19883 whole entry, looked up): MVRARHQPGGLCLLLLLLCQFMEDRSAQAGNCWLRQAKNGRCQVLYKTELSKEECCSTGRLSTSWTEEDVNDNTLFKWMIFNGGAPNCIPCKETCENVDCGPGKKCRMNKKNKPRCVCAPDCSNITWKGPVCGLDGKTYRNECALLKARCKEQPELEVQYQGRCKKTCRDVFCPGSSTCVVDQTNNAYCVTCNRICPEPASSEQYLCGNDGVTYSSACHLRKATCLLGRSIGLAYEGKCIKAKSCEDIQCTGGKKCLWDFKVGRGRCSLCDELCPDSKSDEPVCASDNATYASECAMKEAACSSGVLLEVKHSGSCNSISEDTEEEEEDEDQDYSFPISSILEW
Sequence of Focal adhesion kinase 1 (Homo sapiens) (Q05397 whole entry, looked up): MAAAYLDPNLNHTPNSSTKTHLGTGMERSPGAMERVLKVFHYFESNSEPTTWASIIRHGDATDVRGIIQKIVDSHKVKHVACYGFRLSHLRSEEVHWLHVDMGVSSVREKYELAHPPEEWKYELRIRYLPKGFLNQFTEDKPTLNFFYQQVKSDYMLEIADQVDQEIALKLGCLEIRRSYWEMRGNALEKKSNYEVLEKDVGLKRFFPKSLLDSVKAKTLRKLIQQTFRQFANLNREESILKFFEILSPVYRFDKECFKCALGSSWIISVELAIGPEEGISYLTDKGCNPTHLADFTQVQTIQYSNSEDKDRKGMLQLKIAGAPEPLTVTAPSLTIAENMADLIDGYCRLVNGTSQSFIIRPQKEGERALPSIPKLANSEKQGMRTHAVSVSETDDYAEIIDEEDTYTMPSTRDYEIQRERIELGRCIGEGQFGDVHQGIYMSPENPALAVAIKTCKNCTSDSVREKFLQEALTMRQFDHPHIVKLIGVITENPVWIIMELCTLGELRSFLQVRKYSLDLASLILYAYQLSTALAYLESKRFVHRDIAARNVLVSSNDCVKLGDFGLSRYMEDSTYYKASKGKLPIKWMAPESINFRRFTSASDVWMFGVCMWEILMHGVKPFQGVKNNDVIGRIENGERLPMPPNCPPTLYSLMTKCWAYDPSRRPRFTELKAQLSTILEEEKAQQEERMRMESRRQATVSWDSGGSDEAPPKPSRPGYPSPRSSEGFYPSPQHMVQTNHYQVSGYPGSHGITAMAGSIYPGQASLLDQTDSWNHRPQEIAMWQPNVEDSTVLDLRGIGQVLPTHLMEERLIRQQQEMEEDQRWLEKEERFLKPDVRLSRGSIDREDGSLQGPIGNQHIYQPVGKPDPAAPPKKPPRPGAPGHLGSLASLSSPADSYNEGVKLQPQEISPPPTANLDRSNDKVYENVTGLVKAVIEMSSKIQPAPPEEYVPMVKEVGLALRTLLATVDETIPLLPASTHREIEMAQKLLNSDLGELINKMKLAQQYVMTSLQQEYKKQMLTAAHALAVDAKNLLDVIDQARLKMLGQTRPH
Sequence of Torsin-1A (Homo sapiens) (O14656 whole entry, looked up): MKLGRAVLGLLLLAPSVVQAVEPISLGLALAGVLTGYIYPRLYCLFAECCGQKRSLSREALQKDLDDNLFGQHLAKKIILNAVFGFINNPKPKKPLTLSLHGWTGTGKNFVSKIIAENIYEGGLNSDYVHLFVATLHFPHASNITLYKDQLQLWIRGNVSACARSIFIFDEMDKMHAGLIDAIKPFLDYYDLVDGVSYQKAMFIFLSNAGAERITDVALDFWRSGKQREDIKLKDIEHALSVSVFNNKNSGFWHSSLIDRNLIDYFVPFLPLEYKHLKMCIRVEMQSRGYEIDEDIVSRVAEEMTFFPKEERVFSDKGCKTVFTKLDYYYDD
Sequence of Fibroblast growth factor 2 (Homo sapiens) (P09038 whole entry, looked up): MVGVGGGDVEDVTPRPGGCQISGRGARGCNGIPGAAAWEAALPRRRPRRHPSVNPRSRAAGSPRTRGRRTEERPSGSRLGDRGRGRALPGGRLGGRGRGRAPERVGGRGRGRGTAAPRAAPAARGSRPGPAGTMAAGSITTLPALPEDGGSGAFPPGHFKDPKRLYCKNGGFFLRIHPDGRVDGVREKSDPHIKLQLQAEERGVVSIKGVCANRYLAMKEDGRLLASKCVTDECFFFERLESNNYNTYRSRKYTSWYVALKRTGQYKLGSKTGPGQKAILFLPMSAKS
Sequence of Luciferin 4-monooxygenase (Photinus pyralis) (P08659 whole entry, looked up): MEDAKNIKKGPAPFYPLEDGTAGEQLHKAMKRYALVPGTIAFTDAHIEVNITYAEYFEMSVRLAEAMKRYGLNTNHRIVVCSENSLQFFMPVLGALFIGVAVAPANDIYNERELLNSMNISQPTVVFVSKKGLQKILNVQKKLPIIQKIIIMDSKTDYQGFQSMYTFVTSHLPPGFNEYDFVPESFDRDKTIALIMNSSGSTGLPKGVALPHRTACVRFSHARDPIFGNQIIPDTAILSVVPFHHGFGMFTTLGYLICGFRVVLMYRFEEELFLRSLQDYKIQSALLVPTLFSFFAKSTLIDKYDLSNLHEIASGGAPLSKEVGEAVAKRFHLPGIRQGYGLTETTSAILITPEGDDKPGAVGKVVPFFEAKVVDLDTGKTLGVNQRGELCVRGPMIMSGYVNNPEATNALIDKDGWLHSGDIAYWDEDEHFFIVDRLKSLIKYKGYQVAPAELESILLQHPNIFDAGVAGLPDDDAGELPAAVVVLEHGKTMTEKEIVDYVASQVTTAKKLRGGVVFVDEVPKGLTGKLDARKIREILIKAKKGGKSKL
Sequence of Streptavidin (Streptomyces avidinii) (P22629 whole entry, looked up): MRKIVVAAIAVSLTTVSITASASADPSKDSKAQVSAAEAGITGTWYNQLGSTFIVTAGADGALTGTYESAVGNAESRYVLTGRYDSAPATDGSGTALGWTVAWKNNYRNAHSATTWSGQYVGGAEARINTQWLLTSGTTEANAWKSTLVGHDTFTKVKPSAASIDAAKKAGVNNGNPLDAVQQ

Consider `CN(C)CCCC[C@@H]1NC(=O)[C@H]2C[C@@H](C(=O)NCCCCCNC(=O)CS)[C@@H](c3cccc(OCCO)c3)N2C1=O`, for which the composite z-score came out at 1.32 in assay [1]; 0.866 in assay [2]; 0.688 in assay [3]; 0.44 in assay [4]; 1.41 in assay [5]; 1.69 in [6]. Moreover, the composite z-score in the assay on Lefty1 is 1; in [8] it was -0.0708; in assay [10] it was 0.12; in assay [15], 0.182; in [16], -0.128; in the assay with Torsin-1A (Homo sapiens) [17], 0.537. In addition, the composite z-score in the assay with Torsin-1A (Homo sapiens) [18] is 0.749; in assay [19], 1.72. Further, the z-score is 0.446 in assay [7]; -0.804 (inactive) in [9]; 0.358 (inactive) in assay [11]; -0.358 (inactive) in [12]; -0.114 (inactive) in assay [13]; 0.547 (inactive) in assay [14].
As for `C=C[C@H](COC(C)=O)N(C(=O)OC(C)(C)C)S(=O)(=O)c1ccc(Br)cc1`, the composite z-score in [1] is 1.7; in [2] it was 0.851; in [3] it was 0.461; in [4], -0.296; in assay [5], 0.867; in assay [6], 0.433. Further, the composite z-score came out at 0.65 with Lefty1; 0.233 in assay [8]; 0.77 in [10]; 0.304 in assay [15]; 0.898 in assay [16]; 0.446 in the assay with Torsin-1A (Homo sapiens) [17]. Also, the figures for the composite z-score (with Torsin-1A (Homo sapiens) [18]; in [19]) were 0.31 and 0.457, respectively. Further, the z-score in assay [7] was 0.671; in [9], -1.57 (inactive); in assay [11] it was -0.121 (inactive); in [12], -0.41 (inactive); in assay [13], 0.652 (inactive); in [14], 1.66 (inactive).
For the molecule `O=C(NCC(F)(F)F)[C@@H]1c2ccccc2C(=O)N(C2CCCCC2)[C@H]1c1ccc(CO)cc1`, the composite z-score was -0.216 in assay [1]; 0.402 in assay [2]; -0.013 in assay [3]; 0.403 in [4]; 0.173 in assay [5]; -0.179 in assay [6]. Also, the composite z-score in the assay on Lefty1 is -0.63; in [8], 0.807; in assay [10] it was -0.107; in assay [15] it was 0.0656; in assay [16], -0.0422; with Torsin-1A (Homo sapiens) [17] it was 0.252. Further, the composite z-score was -0.287 with Torsin-1A (Homo sapiens) [18] and -0.376 in assay [19]. In addition, the z-score in [7] was 0.221; in assay [9] it was -0.128 (inactive); in [11], -1.51 (inactive); in assay [12] it was 0.795 (inactive); in assay [13], 0.299 (inactive); in assay [14], -0.258 (inactive).
For `COC(=O)c1c(CC[C@@H](CO)NC(=O)N[C@H](Cn2cc(Cc3ccccc3)nn2)C(C)C)oc(C(C)=O)c1C(=O)OC`, the composite z-score is 0.583 in assay [1]; 0.641 in [2]; -0.0225 in [3]; 0.519 in [4]; 1.29 in assay [5]; 1.51 in assay [6]. The composite z-score is 1.24 in the assay on Lefty1; 0.261 in assay [8]; 0.367 in assay [10]; -0.166 in assay [15]; -0.0759 in [16]; -0.372 in the assay with Torsin-1A (Homo sapiens) [17]. Moreover, the figures for the composite z-score (in the assay with Torsin-1A (Homo sapiens) [18]; in [19]) were 0.882 and 2.1, respectively. Further, the z-score in assay [7] was 0.0865; in [9] it was -0.0001 (inactive); in assay [11] it was -2.8 (inactive); in assay [12] it was -0.973 (inactive); in assay [13], 0.904 (inactive); in assay [14], -1.21 (inactive).
As for `COC(=O)[C@@]1(Cc2ccccc2)[C@H]2c3cc(C(=O)N(C)C)n(CCSCCO)c3C[C@H]2CN1C(=O)c1ccccc1`, the composite z-score in assay [1] is 1.25; in [2] it was 1.2; in assay [3], 0.342; in assay [4] it was 0.632; in assay [5], -0.347; in assay [6], -0.299. Also, the composite z-score was -0.84 with Lefty1; 0.879 in assay [8]; 0.197 in [10]; 0.357 in assay [15]; -0.0589 in assay [16]; -0.0487 in the assay with Torsin-1A (Homo sapiens) [17]. Besides, the composite z-score with Torsin-1A (Homo sapiens) [18] was 0.796; in [19] it was -0.931. Further, the z-score was 0.599 in assay [7]; 1.14 (inactive) in [9]; -0.432 (inactive) in assay [11]; 0.33 (inactive) in [12]; 0.397 (inactive) in assay [13]; 0.695 (inactive) in assay [14].
